Screening data: PubChem BioAssay, National Center for Advancing Translational Sciences (NCATS)
LASV entry inh – blocks Lassa virus binding to or entry into cells. Lassa virus pseudotype entry inhibition, cell reporter. Potency, µM (series often up to 37.9 µM), most hits filed as inhibitors. AID 540256. hit rate 1.2% among 300,000; calls by dose curve; tested in HEK293 cells; note: nearly all actives have a fitted effect of over 50% in size
Pf growth 48h – P. falciparum growth inhibition at 48 hours (one generation). AID 504832. Potency, µM (top dose mostly 28.7 µM), usual class: inhibitors. P. falciparum luciferase growth in erythrocytes, 48 h. hit rate 5.9% among 310,000
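Compounds are pin-transferred into medium, infected erythrocytes (2% hematocrit, 0.1% parasitemia final) are added, and plates sit one parasite generation at 37 C in 5% CO2. Detection reagent is then added and luminescence measured.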
Cycloheximide cs – counter-screen hit for Shiga toxin inhibitors, cycloheximide | cell reporter, cycloheximide protein synthesis inhibition counterscreen | max response, % | hit rate 12% among 300,000 | AID 2314; in the data active = max response mostly above about 13%, no sharp cut-off; inactive = mostly below about 14%; note: read at 38.3 µM for the half of the compounds with a filed dose
Shiga inhibitor – inhibitors of Shiga toxin in Vero cells | Vero cells, Shiga toxin protein synthesis inhibition reporter | inhibition, % at 38.7 µM | AID 2315 | hit rate 9.2% among 290,000; in the data active = inhibition mostly above about 28%, no sharp cut-off; inactive = mostly below about 43%
MARV entry inh – Marburg virus entry inhibition | Marburg virus pseudotyped entry inhibition, cell reporter | Potency, µM (doses to about 37.8 µM), most hits filed as inhibitors | hit rate 1.8% among 300,000 | AID 540276; calls by dose curve; tested in HEK293 cells
Pf growth 96h – P. falciparum growth inhibition at 96 hours | P. falciparum luciferase reporter growth, 96 h | Potency, µM (top dose mostly 28.7 µM), most hits filed as inhibitors | AID 504834 | hit rate 6.9% among 320,000
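Erythrocytes infected with luciferase-expressing P. falciparum were dispensed at 2% hematocrit and 0.05% parasitemia (final), then incubated with compounds 96 hours at 37 C in 5% CO2. Luminescence after detection reagent addition reported growth.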
Hits are given with their value; – = inactive; ? = inconclusive; · = not tested or not shown; [ ] = another dose, or the depositor's remark. In the library only some 19% were active in any assay of this set; here they are far more common. Unless noted, calls come from the whole dose curve; as a rule, active = well fitted inhibition curve with a large enough effect; inconclusive = small, poorly fitted or top-dose-only effect, or another doubt; inactive = no such curve, though single readings can be large or run the other way.

SMILES	LASV entry inh	Pf growth 48h	Cycloheximide cs	Shiga inhibitor	MARV entry inh	Pf growth 96h
CCCCc1cc(=O)oc2cc(OCC(=O)NCCN3CCOCC3)c(Cl)cc12	·	–	–	–	·	?
CCc1ccc(NC(=O)Cn2nnc(C(=O)NCCc3ccc(OC)c(OC)c3)c2N)cc1	·	–	–	–	·	–
O=c1c(-c2ccccc2)nc(-c2ccccc2)cn1O	–	–	21	–	–	–
CCOC(=O)CC1COc2ccccc2N1C(=O)c1ccc(C)cc1 (centres undefined)	–	–	–	–	–	–
CCC1=C(c2ccc(C)cc2)S(=O)(=O)N=C1N1CCC(C(=O)Nc2ccccc2F)CC1	–	·	·	·	·	·
C=C(CC1([C@@H](NP(=O)(c2ccccc2)c2ccccc2)[C@H]2C[C@@H]2CCCC)CC1)c1ccccc1	–	5.9µM	–	–	–	9.3µM
Cc1ccc(C)c(C(=O)CN2C(=O)NC3(CCc4ccccc43)C2=O)c1 (centres undefined)	·	?	·	·	·	14.7µM
O=C(Cn1cnc2sc(-c3ccccc3)cc2c1=O)N1CCOCC1	–	–	–	–	–	–
Nc1c(C(=O)NCc2ccco2)c2nc3ccccc3nc2n1CCN1CCCCC1	–	?	–	–	8.2µM	9.28µM
COc1ccc(OCC(=O)Nc2c(C(=O)N3CCN(C)CC3)oc3ccccc23)cc1	·	–	–	–	·	9.3µM
Fc1ccc(CSc2nc3ccccc3[nH]2)c2ccccc12	–	·	–	–	–	?
COc1ccc(C(=O)OCC(=O)NC(C)CCc2ccccc2)c(OC)c1 (centres undefined)	·	–	–	–	·	–
Cc1cccc(N2CCN(C(=O)CCCn3c(=O)[nH]c4ccsc4c3=O)CC2)c1C	–	·	·	·	–	·
CN(C)S(=O)(=O)c1ccc2nc(NC(=O)c3cccs3)sc2c1	–	·	41	70	?	–
CC(C)(C)c1ccc(-c2cc(-c3ccccc3O)[nH]n2)cc1	?	–	27.1	58.9	?	–
COC(=O)C1C(=O)C=C(Nc2ccc(F)cc2F)CC1c1ccc(OC)cc1 (centres undefined)	–	–	–	–	?	–
CCOC(=O)c1c(NC(=O)c2cc(=O)c3c(C)cc(C)cc3o2)sc2c1CCC2	–	·	·	·	?	·
COc1ccccc1-c1ccnc2c(-c3ccc(Br)cc3)c(C)nn12	–	·	·	·	?	·
CC(C)(C)n1nnnc1CN1CCC(NC(=O)NC2CCCCC2)CC1	?	–	–	–	–	–
Cc1cc(C)cc(N/C(N)=N/c2nc(C)cc(C)n2)c1	21µM	13µM	–	–	?	4.1µM
CC(=O)Nc1sc(NC(=O)c2ccco2)nc1-c1cccs1	?	–	–	–	–	–
O=C(O)C1CCCCC1C(=O)Nc1ccc2c(c1)OCCO2 (centres undefined)	–	–	34.4	102.4	–	–
Cc1ccccc1OC(C)c1nc(-c2ccccc2)no1 (centres undefined)	–	–	38	–	–	·
O=C(C1CCN(S(=O)(=O)c2cccc3nonc23)CC1)N1CCN(c2ccccc2)CC1	–	·	·	·	–	·
Cc1ncoc1C(=O)N1CCCC(C(=O)Nc2cccc(-c3ccc(F)cc3)c2)C1 (centres undefined)	?	–	–	–	–	–
SMILES	LASV entry inh	Pf growth 48h	Cycloheximide cs	Shiga inhibitor	MARV entry inh	Pf growth 96h
CC(O)CNCCOc1ccccc1OCc1ccccc1 (centres undefined)	–	–	–	–	?	–
COc1ccc(S(=O)(=O)N2CCCCCC2)cc1C(=O)N1CCCC(C(F)(F)F)C1 (centres undefined)	–	?	·	·	–	–
CCCCNC(=O)Nc1nnc(-c2ccccc2)o1	–	·	29	–	–	?
Cc1cc2cc(C(c3nnnn3C3CCCC3)N(Cc3cccnc3)Cc3ccco3)c(=O)[nH]c2cc1C (centres undefined)	?	·	–	–	4.1µM	2.3µM
COc1ccc2c(c1)C(=NN)c1cc(OC)ccc1-2	–	?	45	–	–	–
O=C(O)C1C2C=CC(O2)C1C(=O)Nc1ccc2c(c1)OCCO2 (centres undefined)	·	–	75	132	·	–
Cn1c(=O)c2sccc2n2c(CCC(=O)N3CCN(c4ccccc4)CC3)nnc12	?	·	·	·	–	·
COc1cnc(-c2ccccn2)nc1Oc1c(C)cccc1C	–	12µM	–	–	?	0.21µM
CCc1ccc(Nc2n[n+](-c3ccccc3)c(/C=C/c3ccccc3)s2)cc1	·	?	–	–	·	1.2µM
COc1ccc(-c2noc(N3CCCC(C(=O)Nc4ccc(C(C)=O)cc4)C3)n2)cc1 (centres undefined)	–	?	28	–	–	?
CC(=O)c1ccc(N2C(=O)[C@@H]3[C@H](C2=O)[C@H]2c4ccccc4C=NN2[C@@H]3C(C)=O)cc1	?	–	10	–	–	–
COc1ccc(Br)cc1CNC(=O)c1cc(=O)[nH]c2ccc(S(=O)(=O)N3CCCCC3C)cc12 (centres undefined)	–	·	·	·	·	·
Cc1cccc(C)c1OCc1cc(C(=O)N(C)CCc2ccccn2)no1	–	–	–	–	–	–
O=C(Cc1coc2ccc3ccccc3c12)N1CCCC1	?	–	–	–	–	–
O=C1CC(N2CCc3ccccc32)C(=O)N1c1ccccc1 (centres undefined)	?	–	–	73	?	–
O=C(c1ccc(-c2ccccc2)cc1)c1ccccc1C(=O)N1CCOCC1	–	–	–	–	–	·
Cc1ccc(C)c(OCc2cc(C(=O)NC(c3ccccn3)C(F)(F)F)no2)c1 (centres undefined)	–	·	·	·	?	·
CCCCNC(=O)Nc1nnc(-c2ccc(OCC)cc2)o1	–	?	–	–	–	·
O=C(O)c1cccc(Nc2nc(-c3ccc([N+](=O)[O-])cc3)nc3ccccc23)c1	·	–	–	–	·	–
Cc1cc(-n2ccnc2)n2c(nc3ccccc32)c1C#N	–	·	–	–	?	–
CC1CCN(C(=O)C2CCN(S(=O)(=O)c3ccc4c(c3)CC(C)N4C(=O)C3CC3)CC2)CC1 (centres undefined)	?	9.3µM	–	–	?	–
CCOC(=O)[C@H]1[C@H]2COc3cc(OC)ccc3[C@@H]2N2C(=O)CN(CCc3c[nH]c4ccccc34)C(=O)[C@@]12C	·	7.38µM	·	·	·	?
Cc1cc(O)c2c(c1)C(=O)c1cc(O)cc(O)c1C2=O	?	·	·	·	–	·
COc1ccc(NC(=O)N2CCC3(CC2)OCCO3)cc1	–	–	27	–	–	?
Cn1c(N2CCCCC2)nc2c1c(=O)[nH]c(=O)n2C	–	–	–	–	?	10µM
SMILES	LASV entry inh	Pf growth 48h	Cycloheximide cs	Shiga inhibitor	MARV entry inh	Pf growth 96h
O/N=C/c1cn(-c2ccccc2)nn1	?	–	27	–	?	–
CC1CN(C(=O)Nc2ccc3c(c2)OCCO3)CC(C)O1 (centres undefined)	?	–	–	–	–	–
COc1ccc(OCC(=O)Nc2c(C(=O)N(CCN(C)C)Cc3ccco3)oc3ccccc23)cc1	·	?	–	–	·	10µM
COC(=O)C1=C(c2cccc(OCc3ccccc3)c2)C[C@@H]2CC[C@H]1N2C(=O)NCc1cc(C)oc1C(F)(F)F	·	4.65µM	·	·	·	?
COc1ccc(Oc2c(C(F)(F)F)oc3cc(OCC(=O)O)ccc3c2=O)cc1	·	–	–	–	·	9.3µM
COc1ccc(S(=O)(=O)N2CCN(C)CC2)c2ccccc12	·	–	–	–	·	–
CN(C(=O)c1cccnc1)c1nnc(-c2cccnc2)s1	–	–	–	–	–	?
Cc1ccc(S(=O)(=O)N2CCN(c3ccc(S(=O)(=O)N4CCOCC4)cn3)CC2)cc1	–	·	–	–	?	–
CCCNC(=O)c1c(N)n(Cc2ccc3c(c2)OCO3)c2nc3ccccc3nc12	–	?	–	–	–	–[5.75 µM]
c1ccc2c(OCCCCN3CCOCC3)cccc2c1	–	–	–	–	–	–
Cc1cc(C(F)(F)F)nc(SCCN2CCOCC2)c1C#N	–	–	–	–	–	–
